Results on 40 compounds are retold here after PubChem BioAssay (EPA / NIEHS).

Each structure is given as a SMILES string. Records with an inconclusive call do not appear. Activity calls are given as the source filed them. The calls were made as follows: active = hit-call score of the fitted dose curve at least 0.9, where 1 is the maximum; inconclusive = response in the unintended direction; inactive = score below 0.9.

Read-out in the experiment: HMG-CoA synthase (HMGCS2), HMGCS2 (gene 3158)
In words: CLD_HMGCS2_6hr: CellzDirect (CLD) Gene Expression Assay for HMG-CoA synthase (HMGCS2) at 6 hours (AID 2283682).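 Also: actives raise HMGCS2 transcript above the 0.2% DMSO vehicle baseline.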 As for the experimental part:
CLD_6hr is a cell-based, multiplexed-readout assay that uses hepatocyte, a human liver primary cell, with measurements taken at 6 hours after chemical dosing in a 96-well plate.CLD_HMGCS2_6hr is one of 16 assay component(s) measured or calculated from the CLD_6hr assay. It is designed to make measurements of mRNA induction, a form of inducible reporter, as detected with chemiluminescence signals by Quantitative Nuclease Protection Assay (qNPA) technology.Data from the assay component CLD_HMGCS2_6hr was analyzed at the endpoint, CLD_HMGCS2_6hr, in the positive analysis fitting direction relative to DMSO as the negative control and baseline of activity. Using a type of inducible reporter, gain-of-signal activity can be used to understand changes in the reporter gene as they relate to the gene HMGCS2. Furthermore, this assay endpoint can be referred to as a primary readout. To generalize the intended target to other relatable targets, this assay endpoint is annotated to the lyase intended target family, where subfamily is HMG-CoA synthase.
Human hepatocyte cultures were treated daily for two consecutive days with fresh dosing solutions containing appropriate concentrations of the 320 ToxCast chemicals (chemical identities were blinded to CellzDirect and other ToxCast collaborators), vehicle control (0.2% DMSO), and positive control inducers as summarized in Table 1. Due to the large number of treatment groups and chemicals examined, the ToxCast chemicals were divided into two groups (spanning two independent cultures of hepatocytes from separate donor preparations (Hu778: ToxCast plates 1 and 2; Hu776: ToxCast plates 3 and 4). Each preparation of human hepatocyte cultures was treated with respective vehicle control, medium only control, set of six positive controls/reference chemicals for the five hepatic receptor pathways, and a subset of eight of the ToxCast chemicals (indoxacarb, pyrithiobac-sodium, norflurazon, cyhalofop-butyl, methomyl, thiram, acetochlor, and propiconazole). These replicate data, coupled with internal replicates designed within the blinded ToxCast chemical library, provided additional data to evaluate interindividual differences between hepatocyte preparations and their potential impact on chemical profiles.Cell morphology and integrity were evaluated using phase-contrast microscopy as an indicator of hepatocyte cell health (Tyson & Green, 1987). Cultures for each treatment group (i.e., media, vehicle [0.2% DMSO], positive control inducers [multiple concentrations], and the ToxCast chemicals [multiple concentrations]) were observed and cell morphology was assessed relative to vehicle control cultures at each harvest time point (0, 6, 24, or 48 h). […] Images were evaluated at the conclusion of the study to assess changes in cell integrity and account for the effects of chemical exposure on uncharacteristic changes in concentration-dependent gene expression profiles. The results from these determinations of apparent cytotoxicity were annotated (yes/no) alongside the corresponding qNPA data for reference.At the conclusion of each treatment period, hepatocyte cultures (96-well) were washed with 1 volume of HBSS, lysed by addition of 25 ul ArrayPlate lysis buffer (HTG, Tucson, AZ), and 70 ul/well of Denaturation Oil, denatured by incubation at 95C for 10 min, and frozen at approximately -70C until analysis by nuclease protection assay (qNPA) (Roberts et al., 2007). For qNPA analysis, cell lysates were thawed at 50C for approximately 30 min, qNPA probes were added, and samples were incubated at 95C for 10 min to begin the detection process by denaturing the target RNA, dissociating the duplexes and secondary structure hybridization. At the conclusion of the hybridization period, S1 nuclease reagent was added to each sample to digest all nonprotected nucleotides at 50C for 60-90 min. […]
Regarding `N#CSCSC#N`, the result was inactive.
Same read-out and setting: with `O=c1ccc(=O)[nH][nH]1` the entry was “inactive”.
As to `COP(=O)(OC)OC(Br)C(Cl)(Cl)Br` (stereo not given), the result was inactive.
Same read-out and setting: then `C[Si](Cn1cncn1)(c1ccc(F)cc1)c1ccc(F)cc1`, with “inactive”; and `CNC(=O)ON=C(C)SC`, with “inactive”; and `CN(C)C(=O)Nc1cccc(C(F)(F)F)c1`, with “inactive”.
Still for that read-out and setting: then `COc1cc(OC)nc(Sc2cccc(Cl)c2C(=O)O)n1`, with “inactive”; and `CNC(=O)Oc1cccc2c1OC(C)(C)O2`, with “inactive”; and `CC1(C(=O)Nc2ccc(O)c(Cl)c2Cl)CCCCC1`, with “inactive”.
Take `CCOP(=S)(OCC)Oc1ccc([N+](=O)[O-])cc1`: the compound was classed as inactive.
On the same count and under the same terms, with `CCCOCC(=Nc1ccc(Cl)cc1C(F)(F)F)n1ccnc1` the entry was “inactive”; with `CCCSP(=O)(OCC)SCCC`, “inactive”.
As to `CCC(=O)Nc1ccc(Cl)c(Cl)c1`, the outcome was inactive.
On the same count and under the same terms, with `Nc1nc(N)nc(NC2CC2)n1` the entry was “inactive”; with `CCNc1nc(Cl)nc(NC(C)(C)C#N)n1`, “inactive”; with `CC(COc1ccc(Oc2ccccc2)cc1)Oc1ccccn1` (stereo not given), “inactive”.
The same measure, in the same setting: with `CCCCOC(=O)[C@@H](C)Oc1ccc(Oc2ccc(C#N)cc2F)cc1` the entry was “inactive”; with `CN(C)[C@@H]1C(=O)C(C(N)=O)=C(O)[C@@]2(O)C(=O)C3=C(O)c4c(O)cccc4[C@@](C)(O)[C@H]3[C@H](O)[C@@H]12`, “inactive”; with `CC[C@H](C)[C@H]1O[C@]2(C=C[C@@H]1C)C[C@@H]1C[C@@H](C/C=C(\C)[C@@H](O[C@H]3C[C@H](OC)[C@@H](O[C@H]4C[C@H](OC)[C@@H](NC)[C@H](C)O4)[C@H](C)O3)[C@@H](C)/C=C/C=C3\CO[C@@H]4[C@H](O)C(C)=C[C@@H](C(=O)O1)[C@]34O)O2`, “inactive”.
The term AC50 denotes the concentration giving half of the maximal activity seen. Consider `CCOP(=S)(OCC)Oc1ccc2c(C)c(Cl)c(=O)oc2c1`, for which the AC50 was 5.08 nM (active).
Consider `COc1cccc(C(=O)NN(C(=O)c2cc(C)cc(C)c2)C(C)(C)C)c1C`, for which the outcome was inactive.
Still for that read-out and setting: then `O=[N+]([O-])c1cc(C(F)(F)F)c(Cl)c([N+](=O)[O-])c1Nc1ncc(C(F)(F)F)cc1Cl`, with “inactive”.
`CNC(=O)ON=C(SC)C(=O)N(C)C`: the compound was classed as inactive.
Consider `O=C(O)c1cc(Oc2ccc(C(F)(F)F)cc2Cl)ccc1[N+](=O)[O-]`, for which the AC50 is 5.69 nM (active).
Regarding `CCCOc1nn(C(=O)NS(=O)(=O)c2ccccc2C(=O)OC)c(=O)n1C`, the call was inactive.
As for `CC1=NNC(=O)N(/N=C/c2cccnc2)C1`, the compound was classed as inactive.
Still for that read-out and setting: then `CCC(=NOC/C=C/Cl)C1=C(O)CC(C2CCOCC2)CC1=O` (stereo not given), with “inactive”; and `CCC(CC)Nc1c([N+](=O)[O-])cc(C)c(C)c1[N+](=O)[O-]`, with “inactive”.
Still for that read-out and setting: with `CC(Oc1cccc(Cl)c1)C(=O)O` (stereo not given) the entry was “inactive”.
On the same count and under the same terms, then `CCc1cnc(C2=NC(C)(C(C)C)C(=O)N2)c(C(=O)O)c1` (stereo not given), with “inactive”; and `CCOP(=S)(OCC)SCCSCC`, with “inactive”; and `CSc1nnc(C(C)(C)C)c(=O)n1N`, with “inactive”.
As for `C=C(C)[C@H]1Cc2c(ccc3c2O[C@@H]2COc4cc(OC)c(OC)cc4[C@@H]2C3=O)O1`, the outcome was inactive.
Still for that read-out and setting: then `CN1COCN(Cc2cnc(Cl)s2)C1=N[N+](=O)[O-]`, with “inactive”; and `CCOP(=S)(OCC)Oc1cc(C)nc(C(C)C)n1`, with “inactive”; and `CCc1cccc(C)c1N(C(=O)CCl)C(C)COC` (stereo not given), with “inactive”.
Still for that read-out and setting: then `C#CCC1=C(C)C(OC(=O)C2C(C=C(C)C)C2(C)C)CC1=O` (stereo not given), with “inactive”.
The same measure, in the same setting: then `CSC1=N[C@@](C)(c2ccccc2)C(=O)N1Nc1ccccc1`, with “inactive”; and `CCOP(=S)(OCC)OC(Cl)C(Cl)(Cl)Cl` (stereo not given), with “inactive”; and `CCOP(=O)(OCC)Oc1cc(C)nc(C(C)C)n1`, with “inactive”.
